The record followed here is PubChem BioAssay (NCI).

This is part of a sample that, as a whole, favours compounds with a hit. Of some 79,000 tested, about 15% had one in any assay. A number with no mark means an inactive call. Calls of active or inactive are those of the source. Cut-off read from the data, not from the text of the source: active = growth inhibition above about 70%; inactive = the rest.

This assay in a line: NCI Yeast Anticancer Drug Screen. Data for the bub3 strain (AID 167). As to conditions: S. cerevisiae bub3 mutant strain, at 50.0 µM, active compounds read high. Summed up:
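Part of a panel of yeast mutants defective in DNA damage repair or cell cycle regulation. Each strain is grown with compound, and inhibition is calculated relative to solvent-treated cultures.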
Take `COc1cccc(NC(=O)CC(=O)NN2C(=O)/C(=C/c3ccc(N(CCC#N)CCC#N)cc3)N=C2c2cc([N+](=O)[O-])ccc2Cl)c1`: the growth inhibition was 0.3%.
In the case of `CC(C)(C)[Si](C)(C)OCCc1ccccc1C1CC2(S(=O)(=O)c3ccccc3)ON1CC2S(=O)(=O)c1ccccc1` (stereo not given), the growth inhibition was 8.4%.
The same measure for `Nc1ccc(N2N=C(N3CCCC3)CC2=O)cc1`: -12.7%; for `OCc1ccc2ccccc2n1`: 12.7%.
For the molecule `COc1ccc(CCNC(=S)N/C=C(\C#N)S(=O)(=O)c2ccc(C)cc2)cc1OC`, the growth inhibition was -19.8%.
Then `O=C(/C=C\c1ccc(Cl)cc1)OCCCCOC(=O)/C=C/c1ccc(Cl)cc1`, with 2.9%.
For the molecule `Oc1ccccc1/C=N/Nc1nc(N/N=C/c2ccccc2O)nc(N/N=C/c2ccccc2O)n1`, the growth inhibition is -6.7%.
As to `CC(C)CCCC(C)C1CCC2C3CC=C4CC(OC5CCC6(C)C(=CCC7C6CCC6(C)C(C(C)CCCC(C)C)CCC76)C5)CCC4(C)C3CCC12C` (stereo not given), the growth inhibition was -1.75%.
Then `COc1ccc(N2C(=O)[C@@H]3[C@H](C2=O)c2[nH]c4ccccc4c2C2CCC(C(C)(C)C)C[C@@H]23)cc1` (stereo not given in full), with 6.2%; and `C=CCC1(C(C)C(O)c2cc(OC)c(OC)c(OC)c2)CC(O)C=CC12OCCO2` (stereo not given), with 16.2%.
The same measure for `CCOc1ccc(N2C(=O)C(=O)C(C#N)(c3nc4ccccc4o3)C(=O)C2=O)cc1`: -0.7%.
As to `CC(=O)c1ccc(N2CCCCC2)cc1`, the growth inhibition was 40%.
Then `CCOC(=O)c1ccc(Nc2cnc3ccc(C(F)(F)F)cc3n2)cc1`, with 30.9%.
Then `Cc1ccc(C(=O)C(c2nc3n(c2O)/C(=N/C(=O)Nc2ccc(Cl)cc2)N=N3)c2nc3n(c2O)/C(=N/C(=O)Nc2ccc(Cl)cc2)N=N3)cc1`, with -29.1%; and `CCCCS(=O)(=O)CCC(N)C(=O)O` (stereo not given), with -4.75%; and `Clc1ccc(C2N3CCCCC3[C@@H]3c4[nH]c5ccccc5c4CCN23)cc1` (stereo not given in full), with 0.3%.
The same measure for `O=C1NC(=O)C(c2ccc(Cl)c(Cl)c2)N1` (stereo not given): -12.9%; for `CCCC(C)C(=O)OCCOC` (stereo not given): 4.45%; for `Cc1ccc(N=Cc2cc(Cl)cc(Cl)c2OC(=O)c2ccccc2)cc1C`: 96.5% (active).
On to `CN(Cc1ccccc1)C(=O)NC1CCCCC1`, for which the growth inhibition is 3.4%.
For the molecule `c1ccc2c(-c3ccncc3)c3ccccc3cc2c1`, the growth inhibition is 6.5%.
Regarding `C(=N/Nc1ccccc1)/c1ccco1`, the growth inhibition is 12.5%.
Then `CCCc1sc(NC(C)=O)nc1-c1ccccc1`, with -9.7%; and `CC(=O)OC1CCC2(C)C(CCC3(C)C2CC=C2C4CC(C)(C)CCC4(C)CCC23C)C1(C)C` (stereo not given), with 6.05%; and `CCOC(=O)C(C)c1nc2cc(C(F)(F)F)ccc2[nH]c1=O` (stereo not given), with 19.7%.
As for `NC(=O)C(=O)NNC(=O)Nc1ccc(Cl)cc1`, the growth inhibition was 1.75%.
In the case of `CCCCC1OCCOC1C1COCCO1` (stereo not given), the growth inhibition is 2.55%.
As to `CC(=O)Oc1ccc(Nn2c3ccccc3c3ccccc32)c(C)c1`, the growth inhibition was 41.4%.
Then `CCCCCCCCC(=O)Nc1nc2nc[nH]c2c(=O)[nH]1`, with -14.3%; and `CCC(CC)C(=O)OCCCCC1CCCO1` (stereo not given), with 12.2%; and `CC(C)C(=O)OC1(Cc2cccc[n+]2C)CCCCC1`, with 12.9%.
Regarding `CCCCCCn1ncc(=O)[nH]c1=O`, the growth inhibition was 6.6%.
Then `Cc1ccc(O)c(C)n1`, with -0.2%.
Then `N#C/C(=C\C1CCCC([N+](=O)[O-])C1)C1CCC([N+](=O)[O-])CC1` (stereo not given), with -5.05%; and `CC(=O)c1cccc2c(C(C)=O)cccc12`, with 3.4%; and `CN1C(=O)CC(c2ccc(Cl)cc2)C1=O` (stereo not given), with -3.75%.
The same measure for `C=CCNC(=S)N(Cc1ccccc1)Cc1ccccc1`: 88.7% (active); for `CC(C)(C)NCC(O)c1ccc(O)c(CO)n1` (stereo not given): -8.9%; for `O=S1(=O)C2C=CCC1C(Cl)CC2` (stereo not given): 24.9%.
For `O=C1c2ccccc2-c2nc(/C=C/c3ccccc3)cc3c2c1nc1ccccc13`, the growth inhibition was -9.5%.
